# Source: PubChem
# An excerpt weighted towards active compounds, which were near 0.99% of everything screened.
# WRN inhibitor = qHTS for Inhibitors of WRN Helicase. WRN helicase unwinding, fluorescent forked duplex, kinetic. Bifunctional 3'-5' exonuclease/ATP-dependent helicase WRN (Homo sapiens), Q14191. Potency, µM (highest dose often 114 µM), for inactives: at the top dose activity change, negative = inhibition, usual class: inhibitors. AID 651768, 2012. 360,000 compounds, 0.46% hits; further: nearly all actives have a fitted effect of over 55% in size
#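 Kinetic red-fluorescence monitoring (525/598 nm) tracks WRN helicase activity after 100 nM fluorophore-quencher forked duplex and 2 mM ATP are added to 20 nM enzyme pretreated 15 min at room temperature with compound.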
# RECQ1 inh = qHTS Assay for Inhibitors of RecQ-Like Dna Helicase 1 (RECQ1). ATP-dependent DNA helicase Q1 (Homo sapiens), P46063. 240,000 compounds, 0.54% hits. RECQ1 DNA unwinding, red fluorescence kinetic read. Potency, µM (series often up to 57.3 µM), for the others: at the top dose activity, negative = inhibition, hits mostly inhibitors;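 further: plate controls were vehicle for no effect and no enzyme for full effect; nearly all actives have a fitted effect of over 30% in size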
#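 RECQ1T1 50 nM; forked duplex (20 bp + 30-nt ss tails) 200 nM, ATP 2 mM final; pH 8.0, 2 mM MgCl2, 2.5 ug/ml poly(dI-dC); 15 min compound preincubation; discontinuous kinetic read over 2 h at RT.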
# BLM inh = qHTS Assay for Inhibitors of Bloom's syndrome helicase (BLM). RecQ-like DNA helicase BLM (Homo sapiens), P54132. Potency, µM (highest dose often 56.1 µM), for inactives: at the top dose activity change, negative = inhibition, hits mostly inhibitors. recombinant BLM DNA unwinding, fluorescence dequenching. AID 2528, 2010. 350,000 compounds, 0.2% hits;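 further: plate controls were vehicle for no effect and no enzyme for full effect; nearly all actives have a fitted effect of over 35% in size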
# FEN1 inhibitor = qHTS Assay for the Inhibitors of Human Flap endonuclease 1 (FEN1); Potency, µM (series often up to 114 µM), for inactives: at the top dose activity change, negative = inhibition, actives largely listed as inhibitors; 390,000 compounds, 0.35% hits; P39748; Recombinant FEN1 flap cleavage, fluorescence, 15 min; further: nearly all actives have a fitted effect of over 65% in size
#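 With each library titrated from low to high concentration, compounds met 10 nM FEN1 for 15 min at room temperature before 50 nM substrate was added; readings at 0 and 15 min fed four-parameter Hill curve fits.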
# L3MBTL1 block = qHTS Assay for the Inhibitors of L3MBTL1; Lethal(3)malignant brain tumor-like protein 1 (Homo sapiens), Q9Y468; AlphaScreen L3MBTL1–H3K9me1 peptide binding; Potency, µM (top dose mostly 57.1 µM), inactives show top-dose activity, negative = inhibition, most hits filed as inhibitors; 230,000 compounds, 0.66% hits; further: nearly all actives have a fitted effect of over 60% in size
# Target sequence (Q9Y468 whole entry, looked up): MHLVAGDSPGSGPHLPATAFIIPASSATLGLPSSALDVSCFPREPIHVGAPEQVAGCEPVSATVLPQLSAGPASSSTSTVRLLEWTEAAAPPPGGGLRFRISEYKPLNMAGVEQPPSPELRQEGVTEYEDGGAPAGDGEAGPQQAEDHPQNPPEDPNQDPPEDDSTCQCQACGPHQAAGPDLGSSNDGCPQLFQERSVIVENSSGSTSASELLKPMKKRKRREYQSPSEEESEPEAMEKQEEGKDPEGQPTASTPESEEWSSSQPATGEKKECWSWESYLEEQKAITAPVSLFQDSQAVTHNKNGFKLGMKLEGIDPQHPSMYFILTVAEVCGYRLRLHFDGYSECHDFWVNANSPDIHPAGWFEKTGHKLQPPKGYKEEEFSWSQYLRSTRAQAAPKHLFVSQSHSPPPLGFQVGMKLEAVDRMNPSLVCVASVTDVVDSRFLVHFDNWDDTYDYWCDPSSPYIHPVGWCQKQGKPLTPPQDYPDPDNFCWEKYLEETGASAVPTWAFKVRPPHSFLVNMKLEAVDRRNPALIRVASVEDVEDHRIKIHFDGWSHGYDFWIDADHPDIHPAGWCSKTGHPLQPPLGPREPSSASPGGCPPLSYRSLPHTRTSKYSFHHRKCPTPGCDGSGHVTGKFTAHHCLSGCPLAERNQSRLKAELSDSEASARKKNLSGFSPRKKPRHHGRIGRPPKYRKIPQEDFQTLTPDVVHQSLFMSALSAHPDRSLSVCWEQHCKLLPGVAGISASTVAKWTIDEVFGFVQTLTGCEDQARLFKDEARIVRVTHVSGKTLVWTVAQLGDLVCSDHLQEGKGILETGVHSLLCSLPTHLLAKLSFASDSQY
#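 AlphaScreen proximity signal between nickel-chelate acceptor and streptavidin donor beads (final 10 ug/mL) reports binding of 50 nM L3MBTL1 to 75 nM biotin-H3 K9me1 peptide; complex incubated with compounds 30 min at room temperature; cefsulodin titration as control.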
# Starred values were filed as active, the others as inactive; i = inactive; ? = inconclusive; nt = no result given; [ ] = remark or other dose. The call rests on the fitted dose curve; in most records, active means well fitted curve in the direction sought with a large enough effect; inconclusive means small, poorly fitted or top-dose-only effect, or another doubt; inactive means no such curve, though single readings can be large; an effect the other way counts as inactive or inconclusive. Unless noted, on the % scale 0 is the no-effect control and ±100 the full control effect; potency means the concentration at half of the fitted maximal effect.
SMILES,WRN inhibitor,RECQ1 inh,BLM inh,FEN1 inhibitor,L3MBTL1 block
CN1C(=O)C(=CN2CCN(C(=O)c3ccco3)CC2)C(=O)N(C)C1=S,-7%,-11%,2%,0%,6%
O=C(O)c1cccc2c1NC(c1cccc([N+](=O)[O-])c1)C1CC(Sc3ccccc3[N+](=O)[O-])C(Cl)C21 (centres undefined),-32%,i,-29%,-26%,20µM*
Cc1cccc(N2C(=O)NC(=O)/C(=C\c3ccc4c(c3)CCCN4Cc3ccccc3)C2=O)c1,237%[57.1 µM],32µM*,-24%,-18%,-9%
O=C1NC(=S)NC(=O)C1=Cc1ccc(OCc2ccccc2)cc1,35µM*,nt,nt,5%,nt
CCOP(=O)(OCC)C(CC)N1CCOCC1 (centres undefined),-19%,-5%,-6%,-1%,nt
CCOC(=O)c1c(/N=C/C2C(=O)NC(=S)NC2=O)sc2c1CCC2,56µM*,-9%,-4%,-22%,-17%
Cc1ccc(N2C(=O)NC(=O)/C(=C/C=C/c3ccco3)C2=O)cc1,45µM*,20µM*,5%,?,?
CN[C@H]1C[C@H]2O[C@@](C)([C@H]1OC)n1c3ccccc3c3c4c(c5c6ccccc6n2c5c31)C(=O)NC4,nt,28µM*,-8%,nt,-17%
O=P1(NC2CCCC2)COc2ccccc2OC1,3%,2%,0%,2%,1%
COc1cc(/C=C2\C(=O)NC(=O)N(c3ccccc3)C2=O)cc(OC)c1OC,50µM*,-13%,-3%,0%,nt
CC1=NN(c2ccccc2)C(=O)C1/C=C1/C(=O)NC(=O)N(c2cccc(C)c2)C1=O (centres undefined),nt,2%,-3%,nt,-1%
COc1cc2c(cc1OC)-c1c(OC)c(OC)c(OC)c3ccnc(c13)C2=O,-4%,-19%,0%,10µM*,-6%
Cc1cc(/C=C2/C(=O)NC(=O)N(Cc3ccco3)C2=O)c(C)n1-c1ccccc1O,-11%[11.6 µM],-1%,-2%,0%,-15%
O=C1C(=O)C(Cl)=C(Cl)C(Cl)=C1Cl,40µM*,nt,nt,nt,nt
COc1cc(O)c2c(c1)/C=C/C[C@H](O)[C@H](O)C(=O)CCC[C@H](C)OC2=O,0%,nt,nt,nt,nt
CC(Cc1ccc(OCC(=O)O)cc1)NCC(O)c1cccc(Cl)c1 (centres undefined),nt,-13%,nt,nt,nt
CC(=O)O[C@H]1CC[C@]2(C=O)C3CC[C@]4(C)[C@@H](C5=CC(=O)OC5)CC[C@]4(O)C3CC[C@]2(O)C1 (some centres undefined),nt,-15%,3%,0%,nt
COc1ccc(/C=C2/C(=O)NC(=O)N(c3ccc(C)c(C)c3)C2=O)cc1CN1C(=O)c2ccccc2C1=O,40µM*,-6%,-4%,-11%,2%
CC(C)CCC1(CCO)C(=O)NC(=S)NC1=O,-4%,nt,nt,12%,nt
CC(C)c1ccc(N2C(=O)NC(=O)/C(=C/C=C/c3ccco3)C2=O)cc1,50µM*,?,-21%,?,?
CCCCn1c(=O)c(C=Nc2ccc(Cl)cc2)c(O)n(Cc2ccco2)c1=O,-6%,-26%,-15%,-3%,-8%
CCOC(=O)c1cc(C)sc1/N=C/C1C(=O)NC(=S)NC1=O,50µM*,i,-6%,-9%,-17%
O=C1NC(=O)N(c2ccccc2)C(=O)/C1=C\C=C\c1ccccc1,32µM*,-14%,-11%,-1%,?
Cc1ccc(N)c(C)c1,3%,0%,nt,20%,-5%
COc1ccc(CN2C(=O)NC(=O)/C(=C/c3ccc(OC)c(OC)c3OC)C2=O)cc1,?,?,-1%,-15%,39%
SMILES,WRN inhibitor,RECQ1 inh,BLM inh,FEN1 inhibitor,L3MBTL1 block
Cc1cc(/C=C2\C(=O)NC(=S)N(C)C2=O)c(C)n1C1CCCCC1,12%,-12%,-5%,9%,-8%
Cc1ccc(N=Nc2cc(C)ccc2N)cc1,0%,-8%,-2%,4%,14µM*
COc1ccc(CN2C(=O)NC(=O)/C(=C/c3cc(OC)c(OC)c(OC)c3)C2=O)cc1,45µM*,-6%,-2%,-16%,nt
O=C(O)c1ccc2c(c1)C1C(Cl)C(Sc3ccccc3[N+](=O)[O-])CC1C(c1cccc([N+](=O)[O-])c1)N2 (centres undefined),?,-19%,-19%,?,22µM*
CCOc1ccc(/C=C2/C(=O)NC(=O)N(CCc3ccc(F)cc3)C2=O)cc1,-18%,3%,0%,-23%,-1%
C=Cn1c(P(=S)(N2CCOCC2)N2CCOCC2)cc2c1CCCC2,-18%,-11%,-4%,-11%,-16%
COc1cc(N2CCOCC2)ccc1/C=C1\C(=O)NC(=O)N(C2CCCCC2)C1=O,79µM*,-17%,0%,-2%,?
Cc1ccc(N2C(=O)NC(=O)/C(=C\c3cn(CC(=O)O)c4ccccc34)C2=O)cc1,-10%[11.6 µM],nt,0%,-36%,-2%
CCC(=NCC1CCCO1)c1c(O)n(-c2ccc(Cl)cc2)c(=O)[nH]c1=O (centres undefined),0%,i,0%,1%,-1%
O=C1NC(=O)N(Cc2ccco2)C(=O)/C1=C/c1cccn1CCOc1ccccc1Cl,?,5%,-24%,-9%,?
COc1ccc(C=C2C(=O)NC(=S)NC2=O)cc1,50µM*,nt,nt,-4%,nt
COc1cc(/C=C2/C(=O)NC(=O)N(c3ccc(C)cc3)C2=O)cc(OC)c1OC,?,-5%,-1%,0%,0%
O=C(Nc1ccc2c(c1)OCO2)c1cccn(Cc2cccc([N+](=O)[O-])c2)c1=O,nt,nt,-1%,-4%,nt
COc1cc(/C=C2\C(=O)NC(=O)N(c3ccc(C)cc3)C2=O)cc(OC)c1O,-7%,-3%,0%,5%,nt
NS(=O)(=O)c1ccc(-c2ccc(C=C3C(=O)NC(=S)NC3=O)o2)cc1,nt,nt,-1%,nt,?
Cc1cc(C)cc(N2C(=O)NC(=O)/C(=C\C=C\c3ccco3)C2=O)c1,50µM*,14µM*,2%,-13%,?
O=C1NC(=O)N(Cc2cccs2)C(=O)/C1=C/c1ccc(N2CCOCC2)cc1,56µM*,-7%,0%,5%,nt
O=C1OC(c2cc(I)c(O)c(I)c2)(c2cc(I)c(O)c(I)c2)c2ccccc21,nt,8.9µM*,?,nt,nt
OCC[n+]1c2ccccc2nc2ccc(N3CCOCC3)cc21,-2%,13µM*,?,3%,?
CC(C)(C)c1ccc(S(=O)(=O)N2CC3CC(C2)c2cccc(=O)n2C3)cc1 (centres undefined),0%[57.1 µM],-5%,3%,1%,5%
Cc1c(Br)c(=O)oc2cc(OCC(=O)N3C[C@H]4C[C@@H](C3)c3cccc(=O)n3C4)ccc12,-7%,nt,2%,-1%,nt
COc1ccc(-c2cc(=Nc3cccc(C(=O)O)c3)c3cc(C)ccc3o2)cc1,?,-1%,0%,?,nt
